Test results taken from the supplement of paper PMC6555819.

These sequences were tested on THRa:RXRa (NR concentration 90 nM, RXRa partner concentration 90 nM) (assay: PBM binding z-score (relative to random genomic background probes); higher = stronger binding; sequences stand for … in GC…GCGATTGACAGCGTAGAATGAAGG).
Procedure, shortened: (§1)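 Custom Agilent 4×180K protein-binding microarrays carried double-stranded probes. Their 34-nt variable regions held direct-repeat seeds, single-nucleotide variants, half-site ablations and random human genomic background sequences. Arrays were incubated 1 h with ligand-free nuclear receptor dimers in PBS pH 7.4, 2% milk, 0.02% Triton X-100, 1 mM DTT, 0.2 mg/mL BSA and 0.4 mg/ml salmon testes DNA. Antibodies against each partner (one per run) detected binding, and scanned fluorescence was regression-normalized. Binding z-scores use random background probes as reference.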
CATACAGGGTCAGCTAGGCCAGAGTGGGGACGGC was tested, and the PBM binding z-score was 3.12. With CGTCCAAGGTCAAATGTCAGTGAAGAGATGACGG the PBM binding z-score was 4. ATATGTAGGTTACATCCGGCTCATTCAGGCTATG gave a PBM binding z-score of 1.09. CCTTACGGGTCAAGGTTAGAGCACGGGTGGTACG was tested, and the PBM binding z-score was 2.94. AGAATGAGGTTATTCAGATCAGGGAATTGCGGTC gave a PBM binding z-score of 2.51. Sequence AGAACGAGGGCAATGAGATGATAGCACGGGTGGC has a PBM binding z-score of 0.651. With CATAGAGGGTCAGCTAGGCCAGAGTAGGGACGGC the PBM binding z-score was 2. Sequence CCTATTAGTTGACCATAAAGGCAACCGAAGCTCG has a PBM binding z-score of 0.39. Sequence TGAATGAGGTTAAAGATCAGGCAACGTGGCGTCG has a PBM binding z-score of 2.71. With CGCCCAAGGTCAAGGTCAGTGAAAGAGACTCGAA the PBM binding z-score was 4.42. GCTAGCAGGTCATTTGGGTCACTCAATGACGGGC was tested, and the PBM binding z-score was 3.74. For ATCTCTAGGTAAAGATAGGTCAGTGAATGCAAAT, the PBM binding z-score was 2.02. In the case of CCAGACAGGTGCAAGGTAACTCAGTCTGGTACGC, the PBM binding z-score is reported as 0.379. In the case of AGTCAAAGTTCAGGACCAGGTAACGTAAAGCACG, the PBM binding z-score is reported as 3.14. For GCAGACAGGTGAAACGCAGGTACCTCAGGGTGGC, the PBM binding z-score was 0.295. With CATCCAGGGTCAGCTAGGCCAGAGTAGGGACGGC the PBM binding z-score was 3.18. For TGAATGTGGTTAAAGATCAGGGAACGTGGCGTCG, the PBM binding z-score was -0.141. For TCTAGTTGGTCACGGAGGCCACACACGACGGGTA, the PBM binding z-score was 0.977. For TTACCATGGTGAAAGGTCGTTGATGCACGCCTTG, the PBM binding z-score was 1.64. For TCTAATTGGTCAAAGGTCACACACTCGAAATGCG, the PBM binding z-score was 4.13. GCGACTGGGGCATAGCAGGTTACCATAAGGTTGG showed a PBM binding z-score of 2.44. For CCTAGCAGGCCAATCTTGGTCACTCAAGGCTTGA, the PBM binding z-score was 0.909. For TCATATACGTAAACAGGTGAAAGTCCGTAAGTTA, the PBM binding z-score was 0.985. Work on CCTACTGGCCCATTCAGAGGTCATTGATCATATG yielded a PBM binding z-score of 3.04. In the case of ATCTCTAGGTAACAAGTTCAGTTAAAGAGAGGAC, the PBM binding z-score is reported as 1.73. Sequence GCTAGCAGGCCCTTTGGGTCACTCAATGACGGGC has a PBM binding z-score of 1.67. ACTAGCAGGCCAAGTTTGGGTCACTCAAACAAAG was tested, and the PBM binding z-score was 2.54. Sequence ACAGACAGGTGATGAAGGAAACTCAGGCTATCAT has a PBM binding z-score of 0.154. With ATCTCTAGGTACCAAGTTCAGTGAAAGAGAGGAC the PBM binding z-score was 0.926. In the case of GCGACTGGGGCATCAGCAGGTCACCATAACTTAA, the PBM binding z-score is reported as 3.02. Work on TCTATTAGTTGATTAGGGCTACCGAAACAGCGGA yielded a PBM binding z-score of 0.166. ACTAGTTGGTCAGCAGAGGTCACACACAATTCGG gave a PBM binding z-score of 4.52. ATTGAAAGGTCGAAGGTGAGTATACCCACCCGAA showed a PBM binding z-score of 2.22. In the case of TCTAGCAGGCCAGAGGGTCACGCAAGAGGTACGG, the PBM binding z-score is reported as 2.33. Sequence TCTAGTTGGTCAAAGGTCGCACACTCGAAATGCG has a PBM binding z-score of 2.48. GCTGCTAGGTCAACTGATGGTCAGCTCAAGCTCG showed a PBM binding z-score of 3.09. CGCCAAAGTTCAACTAAGGTAACGTAAAGCACGC gave a PBM binding z-score of 5.24. In the case of TCAGACAGGTGAAGTTAACTCAGGTACGCAGTCG, the PBM binding z-score is reported as 1.55. ATATGTAGGTTAAGGGTCATACAGGTTGGTTCGC showed a PBM binding z-score of 3.48.

Each sequence was assayed on THRa homodimer (NR concentration 90 nM) in the same assay as above.
Procedure, shortened: as §1
CATACAGGGTCAGCTAGGCCAGAGTGGGGACGGC was tested, and the PBM binding z-score was 1.52. CGTCCAAGGTCAAATGTCAGTGAAGAGATGACGG showed a PBM binding z-score of 2.21. ATATGTAGGTTACATCCGGCTCATTCAGGCTATG was tested, and the PBM binding z-score was 0.4. Sequence CCTTACGGGTCAAGGTTAGAGCACGGGTGGTACG has a PBM binding z-score of 0.656. AGAATGAGGTTATTCAGATCAGGGAATTGCGGTC was tested, and the PBM binding z-score was 0.965. AGAACGAGGGCAATGAGATGATAGCACGGGTGGC gave a PBM binding z-score of 0.199. CATAGAGGGTCAGCTAGGCCAGAGTAGGGACGGC showed a PBM binding z-score of 0.171. In the case of CCTATTAGTTGACCATAAAGGCAACCGAAGCTCG, the PBM binding z-score is reported as 0.543. With TGAATGAGGTTAAAGATCAGGCAACGTGGCGTCG the PBM binding z-score was 0.312. CGCCCAAGGTCAAGGTCAGTGAAAGAGACTCGAA gave a PBM binding z-score of 3.53. Work on GCTAGCAGGTCATTTGGGTCACTCAATGACGGGC yielded a PBM binding z-score of 1.48. ATCTCTAGGTAAAGATAGGTCAGTGAATGCAAAT was tested, and the PBM binding z-score was 0.451. CCAGACAGGTGCAAGGTAACTCAGTCTGGTACGC gave a PBM binding z-score of 0.244. AGTCAAAGTTCAGGACCAGGTAACGTAAAGCACG gave a PBM binding z-score of 0.673. For GCAGACAGGTGAAACGCAGGTACCTCAGGGTGGC, the PBM binding z-score was -0.722. For CATCCAGGGTCAGCTAGGCCAGAGTAGGGACGGC, the PBM binding z-score was 1.34. For TGAATGTGGTTAAAGATCAGGGAACGTGGCGTCG, the PBM binding z-score was -0.0512. TCTAGTTGGTCACGGAGGCCACACACGACGGGTA showed a PBM binding z-score of 0.377. TTACCATGGTGAAAGGTCGTTGATGCACGCCTTG was tested, and the PBM binding z-score was 0.0302. Work on TCTAATTGGTCAAAGGTCACACACTCGAAATGCG yielded a PBM binding z-score of 2.44. Work on GCGACTGGGGCATAGCAGGTTACCATAAGGTTGG yielded a PBM binding z-score of -0.122. CCTAGCAGGCCAATCTTGGTCACTCAAGGCTTGA gave a PBM binding z-score of -0.83. Sequence TCATATACGTAAACAGGTGAAAGTCCGTAAGTTA has a PBM binding z-score of 0.342. Work on CCTACTGGCCCATTCAGAGGTCATTGATCATATG yielded a PBM binding z-score of 1.71. ATCTCTAGGTAACAAGTTCAGTTAAAGAGAGGAC was tested, and the PBM binding z-score was 1.16. GCTAGCAGGCCCTTTGGGTCACTCAATGACGGGC gave a PBM binding z-score of 0.25. ACTAGCAGGCCAAGTTTGGGTCACTCAAACAAAG was tested, and the PBM binding z-score was 0.952. ACAGACAGGTGATGAAGGAAACTCAGGCTATCAT showed a PBM binding z-score of 0.0695. ATCTCTAGGTACCAAGTTCAGTGAAAGAGAGGAC showed a PBM binding z-score of 0.692. GCGACTGGGGCATCAGCAGGTCACCATAACTTAA showed a PBM binding z-score of 1.44. TCTATTAGTTGATTAGGGCTACCGAAACAGCGGA gave a PBM binding z-score of -0.0313. ACTAGTTGGTCAGCAGAGGTCACACACAATTCGG gave a PBM binding z-score of 2.95. Sequence ATTGAAAGGTCGAAGGTGAGTATACCCACCCGAA has a PBM binding z-score of 0.13. TCTAGCAGGCCAGAGGGTCACGCAAGAGGTACGG was tested, and the PBM binding z-score was -0.0703. In the case of TCTAGTTGGTCAAAGGTCGCACACTCGAAATGCG, the PBM binding z-score is reported as 0.836. GCTGCTAGGTCAACTGATGGTCAGCTCAAGCTCG gave a PBM binding z-score of 1.25. CGCCAAAGTTCAACTAAGGTAACGTAAAGCACGC showed a PBM binding z-score of 2.11. Sequence TCAGACAGGTGAAGTTAACTCAGGTACGCAGTCG has a PBM binding z-score of 0.285. ATATGTAGGTTAAGGGTCATACAGGTTGGTTCGC was tested, and the PBM binding z-score was 1.48.
